Inconclusive results are not listed. Activity calls are given as the source filed them. Unless noted, the call rests on the fitted dose curve; in most records, active means well fitted curve in the direction sought with a large enough effect in the repeat runs; inconclusive means weak or mixed curves; inactive means no such curve, though single readings can be large; an effect the other way counts as inactive or inconclusive.
What was measured:
[1] = qHTS assay to identify small molecule antagonists of the thyroid receptor (TR) signaling pathway (AID 743065); further: series mostly up to about 70 µM; nearly all actives have a fitted effect of over 55% in size
In short: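 GH3.TRE-Luc rat pituitary cells carrying two TR response elements driving luciferase were plated for 4 h, given compound plus 1 nM T3 (final), and incubated 23.5 h at 37 C. ONE-Glo luminescence measured reporter inhibition; CellTiter-Fluor fluorescence tracked cytotoxicity.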

[2] = tested on: thyroid hormone receptor (rat, GH3 cells); test: qHTS assay to identify small molecule agonists of the thyroid receptor (TR) signaling pathway (AID 743066; calls by dose curve)
[3] = target: Estrogen receptor (Homo sapiens) (UniProt P03372); test: qHTS assay to identify small molecule antagonists of the estrogen receptor alpha (ER-alpha) signaling pathway (AID 743069; active means well fitted curve in the direction sought with a large enough effect in the signal ratio in the repeat runs, not every such curve was filed as active; the % refers to the signal ratio)
In short: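 Screening used a UAS-driven beta-lactamase reporter integrated into HEK293 cells expressing ER-alpha, stimulated with 17beta-estradiol alongside test compounds over 18 hr at 37C; signal came from LiveBLAzer B/G FRET fluorescence.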

[4] = qHTS assay to identify small molecule antagonists of the estrogen receptor alpha (ER-alpha) signaling pathway - cell viability counter screen (AID 743074; calls by dose curve; further: nearly all actives have a fitted effect of over 45% in size)
[5] = target: Estrogen receptor (Homo sapiens) (UniProt P03372); test: qHTS assay to identify small molecule agonists of the estrogen receptor alpha (ER-alpha) signaling pathway (AID 743075; calls by dose curve)
[6] = target: Estrogen receptor (Homo sapiens) (UniProt P03372); test: qHTS assay to identify small molecule agonists of the estrogen receptor alpha (ER-alpha) signaling pathway using the BG1 cell line (AID 743079); further: nearly all actives have a fitted effect of over 20% in size
[7] = qHTS assay to identify small molecule antagonists of the estrogen receptor alpha (ER-alpha) signaling pathway using the BG1 cell line (AID 743080; calls by dose curve;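 further: BG1 cells stimulated with 17beta-estradiol alongside compound; series mostly up to about 70 µM; nearly all actives have a fitted effect of over 25% in size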)
In short: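 Readout is ONE-Glo luminescence, taken 30 min at room temperature after reagent addition, preceded by a CellTiter-Fluor viability read; BG1-Luc-4E2 cells had received compound and 17beta-estradiol for 21.5 h at 37 C.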

[8] = qHTS assay to identify small molecule antagonists of the estrogen receptor alpha (ER-alpha) signaling pathway using the BG1 cell line - cell viability counter screen (AID 743081);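 further: compound given together with 17beta-estradiol as the ER stimulus; series mostly up to about 70 µM; nearly all actives have a fitted effect of over 45% in size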
[9] = target: Aromatase (Homo sapiens) (UniProt P11511); test: qHTS assay to identify aromatase inhibitors (AID 743083); further: series mostly up to about 70 µM; nearly all actives have a fitted effect of over 55% in size
[10] = qHTS assay to identify aromatase inhibitors - cell viability counter screen (AID 743084);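 further: cells stimulated with testosterone during compound exposure; nearly all actives have a fitted effect of over 55% in size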
[11] = target: Aryl hydrocarbon receptor (Homo sapiens) (UniProt P35869); test: qHTS assay to identify small molecule that activate the aryl hydrocarbon receptor (AhR) signaling pathway (AID 743085);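 further: HG2L7.5c1 human HepG2 liver cells with stably integrated DRE-driven firefly reporter; series mostly up to about 70 µM; nearly all actives have a fitted effect of over 15% in size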
In short: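 Luminescence read-out: ONE-Glo reagent, 30 min at room temperature, in HG2L7.5c1 HepG2 reporter cells treated 24 h at 37C. Viability was measured beforehand by CellTiter-Fluor fluorescence after 30 min at 37C.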

[12] = qHTS assay to identify small molecule that activate the aryl hydrocarbon receptor (AhR) signaling pathway - cell viability counter screen (AID 743086);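 further: HepG2 liver cells carrying the AhR DRE luciferase reporter; series mostly up to about 70 µM; nearly all actives have a fitted effect of over 45% in size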
In short: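 HepG2-AhR-luc (HG2L7.5c1) cells, 4000/well, were preincubated 5 h at 37C, exposed to compound in qHTS format for 24 hr at 37C, then given CellTiter-Fluor for 30 min; viability was read as fluorescence in the reporter wells.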

[13] = target: Peroxisome proliferator-activated receptor gamma (Homo sapiens) (UniProt P37231); test: qHTS assay to identify small molecule agonists of the peroxisome proliferator-activated receptor gamma (PPARg) signaling pathway (AID 743094; active means well fitted activation curve with a large enough effect in the signal ratio in the repeat runs, not every such curve was filed as active; the % refers to the signal ratio)
In short: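 Reporter activation was scored by fluorescence of cleaved LiveBLAzer B/G substrate (1 h, room temperature) in PPARg-bla HEK293H cells previously treated 17 h at 37C with DMSO-dissolved compounds.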

[14] = target: Peroxisome proliferator-activated receptor gamma (Homo sapiens) (UniProt P37231); test: qHTS assay to identify small molecule antagonists of the peroxisome proliferator-activated receptor gamma (PPARg) signaling pathway (AID 743191; calls by dose curve; further: series mostly up to about 63 µM; nearly all actives have a fitted effect of over 30% in size)
In short: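 GeneBLAzer PPARg UAS-bla HEK293H cells carrying a UAS-driven beta-lactamase reporter were plated at 3000 cells/well, preincubated 5 h at 37C, then given compound for 17 h at 37C; LiveBLAzer B/G FRET substrate was read after 1 h at room temperature.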

[15] = qHTS assay to identify small molecule antagonists of the peroxisome proliferator-activated receptor gamma (PPARg) signaling pathway - cell viability counter screen (AID 743194); further: nearly all actives have a fitted effect of over 55% in size
In short: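 PPARg-UAS-bla HEK293H cells were plated, rested 5 h at 37 C, then treated with compounds plus rosiglitazone (50 nM final) for 17 h at 37 C; viability was then read by CellTiter-Glo luminescence after 30 min at room temperature.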

[16] = qHTS assay for small molecule agonists of the antioxidant response element (ARE) signaling pathway - cell viability counter screen (AID 743203; calls by dose curve; further: nearly all actives have a fitted effect of over 55% in size)
In short: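 Viability counter screen: stably transfected ARE-bla HepG2 line, 16 hrs compound exposure at 37C/5% CO2, ATP-based CellTiter-Glo luminescence measured in the reporter wells.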

[17] = qHTS assay for small molecule activators of the heat shock response signaling pathway - cell viability counter screen (AID 743209); further: nearly all actives have a fitted effect of over 50% in size
In short: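 Viability of HSE-bla HeLa cells is measured with CellTiter-Glo in the wells already used for the reporter read. Compound exposure lasts 5 h at 37 C, and luminescence is read after 30 min at room temperature.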

[18] = qHTS assay to identify small molecule agonists of the peroxisome proliferator-activated receptor delta (PPARd) signaling pathway - cell viability counter screen (AID 743211); further: nearly all actives have a fitted effect of over 55% in size
In short: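 Read-out: CellTiter-Glo luminescence, 30 min RT, measured in the same wells as the beta-lactamase reporter. Cells: GeneBLAzer PPAR delta UAS-bla HEK293H, 3000 cells/well, compound exposure 17 h at 37C.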

[19] = qHTS assay for small molecule agonists of the antioxidant response element (ARE) signaling pathway (AID 743202; active means well fitted activation curve with a large enough effect in the signal ratio in the repeat runs, not every such curve was filed as active; the % refers to the signal ratio)
In short: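 Steps: seed ARE-bla HepG2 cells (2,000/well); incubate 5 h at 37 C; add compounds by pin tool; incubate 16 h at 37 C; add FRET substrate; read fluorescence after 2 h at RT.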

[20] = qHTS assay for small molecule activators of the heat shock response signaling pathway (AID 743210; active means well fitted activation curve with a large enough effect in the signal ratio in the repeat runs, with a control signal flat, not every such curve was filed as active; the % refers to the signal ratio;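 further: HeLa cells with beta-lactamase reporter driven by heat shock elements; series mostly up to about 63 µM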)
In short: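 Activation of heat shock element-controlled beta-lactamase expression is measured in HeLa cells by LiveBLAzer FRET fluorescence, with compound exposure lasting 5 h at 37 C and substrate loading 2.5 h at room temperature.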
On the % scale 0 is the no-effect control and ±100 the full control effect.

Estrogen receptor (Homo sapiens), sequence (P03372 whole entry, looked up): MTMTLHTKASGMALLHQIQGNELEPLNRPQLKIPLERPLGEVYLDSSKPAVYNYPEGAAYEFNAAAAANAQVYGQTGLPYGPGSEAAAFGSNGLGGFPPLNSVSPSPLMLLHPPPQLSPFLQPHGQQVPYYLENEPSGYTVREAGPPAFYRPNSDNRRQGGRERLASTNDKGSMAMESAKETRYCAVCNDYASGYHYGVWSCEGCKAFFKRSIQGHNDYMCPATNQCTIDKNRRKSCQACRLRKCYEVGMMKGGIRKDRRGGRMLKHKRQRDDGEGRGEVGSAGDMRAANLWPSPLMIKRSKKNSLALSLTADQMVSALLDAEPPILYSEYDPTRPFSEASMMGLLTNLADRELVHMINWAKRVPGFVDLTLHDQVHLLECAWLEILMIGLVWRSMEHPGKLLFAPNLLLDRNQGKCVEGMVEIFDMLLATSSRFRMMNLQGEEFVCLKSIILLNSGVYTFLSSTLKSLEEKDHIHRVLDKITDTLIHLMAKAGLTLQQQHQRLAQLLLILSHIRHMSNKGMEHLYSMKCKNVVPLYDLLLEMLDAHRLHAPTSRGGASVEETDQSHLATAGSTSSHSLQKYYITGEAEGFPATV
Peroxisome proliferator-activated receptor gamma (Homo sapiens), sequence (P37231 whole entry, looked up): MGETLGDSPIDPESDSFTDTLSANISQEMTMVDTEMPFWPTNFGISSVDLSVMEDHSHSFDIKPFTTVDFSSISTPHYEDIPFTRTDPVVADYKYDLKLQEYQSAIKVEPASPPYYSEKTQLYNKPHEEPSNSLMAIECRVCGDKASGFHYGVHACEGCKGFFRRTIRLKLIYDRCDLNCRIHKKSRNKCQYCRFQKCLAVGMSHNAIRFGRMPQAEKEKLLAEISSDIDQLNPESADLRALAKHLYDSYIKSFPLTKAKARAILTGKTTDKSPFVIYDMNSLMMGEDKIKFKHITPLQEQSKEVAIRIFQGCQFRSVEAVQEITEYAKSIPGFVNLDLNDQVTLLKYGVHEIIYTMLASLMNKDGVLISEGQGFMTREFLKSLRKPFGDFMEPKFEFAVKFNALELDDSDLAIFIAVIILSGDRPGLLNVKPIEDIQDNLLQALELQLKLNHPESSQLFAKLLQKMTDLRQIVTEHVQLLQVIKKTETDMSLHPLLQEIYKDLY
Aromatase (Homo sapiens), sequence (P11511 whole entry, looked up): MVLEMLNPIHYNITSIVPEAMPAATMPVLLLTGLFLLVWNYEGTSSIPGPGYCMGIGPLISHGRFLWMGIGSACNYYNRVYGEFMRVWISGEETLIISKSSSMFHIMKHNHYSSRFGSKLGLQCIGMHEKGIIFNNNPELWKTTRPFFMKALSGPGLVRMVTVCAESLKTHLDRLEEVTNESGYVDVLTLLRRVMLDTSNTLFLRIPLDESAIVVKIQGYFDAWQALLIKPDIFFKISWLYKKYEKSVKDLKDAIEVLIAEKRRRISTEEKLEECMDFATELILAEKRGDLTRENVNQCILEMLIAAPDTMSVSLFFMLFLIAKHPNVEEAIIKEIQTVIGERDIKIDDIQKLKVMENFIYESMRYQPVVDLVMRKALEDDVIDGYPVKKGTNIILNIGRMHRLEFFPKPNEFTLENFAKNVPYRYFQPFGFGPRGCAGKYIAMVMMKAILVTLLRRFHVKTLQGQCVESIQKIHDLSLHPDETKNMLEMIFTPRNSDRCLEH
Aryl hydrocarbon receptor (Homo sapiens), sequence (P35869 whole entry, looked up): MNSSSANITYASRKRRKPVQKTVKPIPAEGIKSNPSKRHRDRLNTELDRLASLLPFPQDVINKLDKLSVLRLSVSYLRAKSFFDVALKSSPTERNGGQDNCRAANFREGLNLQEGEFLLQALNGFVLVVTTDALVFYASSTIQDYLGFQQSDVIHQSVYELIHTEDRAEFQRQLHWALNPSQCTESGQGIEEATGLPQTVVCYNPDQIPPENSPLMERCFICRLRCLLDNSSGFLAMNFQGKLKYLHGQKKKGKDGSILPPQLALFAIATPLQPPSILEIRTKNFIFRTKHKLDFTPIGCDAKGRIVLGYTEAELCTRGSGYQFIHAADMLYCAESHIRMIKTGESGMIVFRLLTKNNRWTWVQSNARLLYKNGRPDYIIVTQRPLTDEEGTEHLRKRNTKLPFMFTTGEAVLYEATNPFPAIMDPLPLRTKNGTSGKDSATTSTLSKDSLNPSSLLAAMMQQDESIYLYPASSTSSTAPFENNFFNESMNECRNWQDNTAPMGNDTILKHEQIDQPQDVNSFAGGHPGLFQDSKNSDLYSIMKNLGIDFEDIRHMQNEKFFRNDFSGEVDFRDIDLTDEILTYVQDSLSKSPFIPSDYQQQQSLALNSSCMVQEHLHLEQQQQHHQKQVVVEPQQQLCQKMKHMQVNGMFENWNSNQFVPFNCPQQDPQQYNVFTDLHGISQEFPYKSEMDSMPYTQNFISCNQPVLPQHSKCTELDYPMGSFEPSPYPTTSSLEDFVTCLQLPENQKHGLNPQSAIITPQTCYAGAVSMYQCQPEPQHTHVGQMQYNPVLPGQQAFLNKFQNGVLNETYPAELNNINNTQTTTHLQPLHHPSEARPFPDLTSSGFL

CCCCCCOC(=O)C(C)CC (stereo unspecified)
inactive: Potency [1] | outcome [2] | Potency [3] | Potency [4] | Potency [5] | Potency [6] | Potency [7] | Potency [8] | Potency [9] | Potency [10] | Potency [11] | Potency [12] | Potency [13] | Potency [14] | Potency [15] | Potency [16] | Potency [17] | Potency [18]

CC(C)(C)CC(C)(C)c1ccc(Nc2ccc(C(C)(C)CC(C)(C)C)cc2)cc1
inactive: activity, negative = inhibition [1] 9.26% [at 8.44 µM] | activation [2] 1.29% [at 8.08 µM] | activity, negative = inhibition [3] -8.94% [at 6.71 µM] | activity, negative = cytotoxicity [4] -17.2% [at 6.72 µM] | activation [5] -3.98% [at 6.71 µM] | activation [6] -8.83% [at 8.47 µM] | activity change, negative = inhibition [7] 1.65% [at 8.47 µM] | activity change, negative = cytotoxicity [8] 8.25% [at 8.47 µM] | activity, negative = inhibition [9] -0.995% [at 8.47 µM] | activity change, negative = cytotoxicity [10] 3.33% [at 8.47 µM] | activation [11] -2.79% [at 8.47 µM] | viability change, negative = cytotoxic [12] -11.3% [at 8.47 µM] | activation [13] 0.247% [at 7.08 µM] | activity change, negative = cytotoxicity [15] -4.03% [at 5.95 µM] | activation [19] -4.99% [at 8.36 µM] | viability change, negative = cytotoxic [16] 7.42% [at 8.36 µM] | activity change, negative = cytotoxicity [17] 7.93% [at 5.95 µM] | activity change, negative = cytotoxicity [18] -7.52% [at 5.95 µM]

NC(=O)c1cccc([N+](=O)[O-])c1
inactive: Potency [1] | outcome [2] | Potency [3] | Potency [4] | Potency [5] | Potency [6] | Potency [7] | Potency [8] | Potency [9] | Potency [10] | Potency [11] | Potency [12] | Potency [13] | Potency [14] | Potency [15] | Potency [19] | Potency [16] | Potency [17] | Potency [20] | Potency [18]

CN(C)Cc1ccccc1O
inactive: Potency [1] | outcome [2] | Potency [3] | Potency [4] | Potency [5] | Potency [6] | Potency [7] | Potency [8] | Potency [9] | Potency [10] | Potency [11] | Potency [12] | Potency [14] | Potency [15] | Potency [19] | Potency [16] | Potency [17] | Potency [20] | Potency [18]

C=Cc1cccc(C)c1
inactive: Potency [1] | outcome [2] | Potency [3] | Potency [4] | Potency [5] | Potency [6] | Potency [7] | Potency [8] | Potency [9] | Potency [10] | Potency [11] | Potency [12] | Potency [13] | Potency [15] | Potency [16] | Potency [17] | Potency [20] | Potency [18]

CCN(CCN)c1cccc(C)c1
inactive: Potency [1] | outcome [2] | Potency [3] | Potency [4] | Potency [5] | Potency [6] | Potency [7] | Potency [8] | Potency [9] | Potency [10] | Potency [11] | Potency [12] | Potency [14] | Potency [15] | Potency [19] | Potency [16] | Potency [17] | Potency [18]

Cc1c(C)c2c(c(C)c1O)CC[C@@](C)(CCC[C@H](C)CCC[C@H](C)CCCC(C)C)O2
inactive: Potency [1] | outcome [2] | Potency [3] | Potency [4] | Potency [5] | Potency [6] | Potency [7] | Potency [8] | Potency [9] | Potency [10] | Potency [11] | Potency [12] | Potency [13] | Potency [16] | Potency [17] | Potency [18]

ClCCl
inactive: Potency [1] | outcome [2] | Potency [3] | Potency [4] | Potency [5] | Potency [6] | Potency [7] | Potency [8] | Potency [9] | Potency [10] | Potency [11] | Potency [12] | Potency [13] | Potency [14] | Potency [15] | Potency [19] | Potency [16] | Potency [17] | Potency [20] | Potency [18]

C[Si](Cl)(c1ccccc1)c1ccccc1
inactive: Potency [1] | outcome [2] | Potency [3] | Potency [4] | Potency [5] | Potency [6] | Potency [7] | Potency [8] | Potency [10] | Potency [11] | Potency [12] | Potency [15] | Potency [17] | Potency [18]

Cc1ccc(C)cc1
inactive: Potency [1] | outcome [2] | Potency [3] | Potency [4] | Potency [5] | Potency [6] | Potency [7] | Potency [8] | Potency [10] | Potency [11] | Potency [12] | Potency [15] | Potency [19] | Potency [16] | Potency [17] | Potency [18]

CCN1C(=O)c2ccccc2C1Nc1ccc(OCCN2CCCCC2)cc1 (stereo unspecified)
inactive: Potency [1] | outcome [2] | Potency [3] | Potency [4] | Potency [5] | Potency [6] | Potency [7] | Potency [9] | Potency [10] | Potency [11] | Potency [12] | Potency [13] | Potency [15] | Potency [19] | Potency [16] | Potency [17] | Potency [20] | Potency [18]

Cc1nc2n(c(=O)c1CCN1CCC(c3noc4cc(F)ccc34)CC1)CCCC2
inactive: Potency [1] | outcome [2] | Potency [3] | Potency [4] | Potency [5] | Potency [6] | Potency [9] | Potency [10] | Potency [11] | Potency [12] | Potency [15] | Potency [16] | Potency [17] | Potency [20] | Potency [18]

CCC(COC(=O)CCS)(COC(=O)CCS)COC(=O)CCS
inactive: Potency [1] | outcome [2] | Potency [3] | Potency [4] | Potency [5] | Potency [6] | Potency [7] | Potency [8] | Potency [9] | Potency [10] | Potency [11] | Potency [12] | Potency [14] | Potency [15] | Potency [16] | Potency [17] | Potency [18]

CC(C)CCCCCOC(=O)CCS
inactive: Potency [1] | outcome [2] | Potency [3] | Potency [4] | Potency [5] | Potency [6] | Potency [7] | Potency [8] | Potency [9] | Potency [10] | Potency [11] | Potency [12] | Potency [14] | Potency [15] | Potency [17] | Potency [20] | Potency [18]

FC(F)(F)c1cccc(Cl)c1
inactive: Potency [1] | outcome [2] | Potency [3] | Potency [4] | Potency [5] | Potency [6] | Potency [7] | Potency [8] | Potency [9] | Potency [10] | Potency [11] | Potency [12] | Potency [15] | Potency [19] | Potency [16] | Potency [17] | Potency [18]

From PubChem BioAssay (Tox21)
